25 compounds from PubChem BioAssay (EPA / NIEHS) can be followed below.

Inconclusive results are not listed. Some structures have more than one record in an assay (separate samples or runs), and their calls can disagree. Active and inactive are the calls of the source. Rule for the calls, unless noted: active = hit-call score of the fitted dose curve at least 0.9, where 1 is the maximum; inconclusive = response in the unintended direction; inactive = score below 0.9.

Experiment [1] addresses Nuclear receptor subfamily 1 group I member 2 (Homo sapiens) (UniProt O75469). Put plainly: NVS_NR_hPXR: NovaScreen (NVS) Nuclear Receptor Binding Assay for human Pregnane X Receptor (PXR) (AID 2283365).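 Note: a drop in FRET signal versus DMSO baseline means the compound binds.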 A digest of the protocol: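 Human PXR binding measured by TR-FRET in a cell-free format, 2 h exposure. Single-concentration duplicates at 25 uM preceded concentration-response retests of actives; endpoint fitted positively relative to DMSO, loss of signal indicating binding.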

Experiment [2] has as its target Estrogen receptor beta (Homo sapiens) (UniProt Q92731). The experiment can be described thus: OT_ER_ERbERb_1440: Odyssey Thera (OT) 24-hour HEK293T Protein-Complementation Assay for Estrogen Receptor-beta/-beta Homodimer (AID 2283380).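 Note: fluorescence gain from ER beta LBD homodimer complementation read by laser scanning cytometry; scored as signal increase over DMSO baseline for both agonists and antagonists.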 A digest of the protocol: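 HEK293T cells stably expressing human ER-beta LBD (aa 310-547) PCA homodimer pair, dosed 24 h; formaldehyde-fixed, Draq5-stained. Readout: increase in nuclear (agonist) or nuclear plus cytoplasmic (antagonist) fluorescence intensity versus DMSO, gain-of-signal fitting.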

Experiment [3] concerns the target Retinoic acid receptor RXR-alpha (Homo sapiens) (UniProt P19793). Put plainly: OT_NURR1_NURR1RXRa_0480: Odyssey Thera (OT) 8-hour HEK293T Protein Complementation Assay for Nurr1/retinoid X receptor (RXR) (AID 2283385). A digest of the protocol: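 8 h compound exposure, HEK293T; Nurr1/RXRα fragment complementation; fluorescence intensity; positive fitting direction vs DMSO baseline.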

The target of experiment [4] is Peroxisome proliferator-activated receptor gamma (Homo sapiens) (UniProt P37231). Put plainly: OT_PPARg_PPARgSRC1_0480: Odyssey Thera (OT) 8-hour Protein-Complementation Assay for Peroxisome Proliferator-activated Receptor Gamma / SRC-1 Co-activator (AID 2283387).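 Note: nuclear to cytoplasmic split Venus YFP fluorescence ratio reporting PPARg SRC-1 interaction.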 In a few lines: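 HEK293T transiently transfected with PPARg and SRC-1 fused to Venus YFP fragments, compounds 8 h at 37C. Fixed, Draq5-stained cells imaged; nuclear/cytoplasmic 488 nm fluorescence ratio over at least 350 cells per image; gain fitted versus DMSO.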
Peroxisome proliferator-activated receptor gamma (Homo sapiens), sequence (P37231 whole entry, looked up, the tested form may be a part): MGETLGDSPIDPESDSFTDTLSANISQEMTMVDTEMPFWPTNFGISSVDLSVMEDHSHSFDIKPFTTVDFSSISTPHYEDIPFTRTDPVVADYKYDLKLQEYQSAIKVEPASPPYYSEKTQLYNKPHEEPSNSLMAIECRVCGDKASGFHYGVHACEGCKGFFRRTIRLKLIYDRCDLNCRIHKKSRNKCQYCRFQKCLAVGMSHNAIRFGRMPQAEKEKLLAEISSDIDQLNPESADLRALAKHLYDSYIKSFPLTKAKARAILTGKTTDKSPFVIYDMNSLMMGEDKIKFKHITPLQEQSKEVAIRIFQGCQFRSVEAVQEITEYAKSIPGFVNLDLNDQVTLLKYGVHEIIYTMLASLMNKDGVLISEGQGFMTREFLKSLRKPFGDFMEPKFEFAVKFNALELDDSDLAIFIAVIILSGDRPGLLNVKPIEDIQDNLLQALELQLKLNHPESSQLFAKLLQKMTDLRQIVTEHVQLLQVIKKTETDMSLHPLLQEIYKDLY

The target is the same in experiment [5]. The experiment can be described thus: OT_PPARg_PPARgSRC1_1440: Odyssey Thera (OT) 24-hour Protein-Complementation Assay for Peroxisome Proliferator-activated Receptor Gamma/ SRC-1 Co-activator (AID 2283388). A digest of the protocol: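 Readout is the 488 nm N/C fluorescence ratio from fixed, Draq5-stained HEK293T cells after 24 h compound exposure. Cells carried transiently transfected PPARg and SRC-1 fused to Venus fragments, transfected 48 h before treatment.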

Experiment [6] addresses Glucocorticoid receptor (Homo sapiens) (UniProt P04150). The experiment can be described thus: NVS_NR_hGR: NovaScreen (NVS) Nuclear Receptor Binding Assay for human Glucocorticoid Receptor (GR) (AID 2283363).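 For AC50: activity is loss of specific radioligand binding signal relative to DMSO.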 A digest of the protocol:
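Cell-free radioligand binding with extracted receptor protein, read by filter-based scintillation counting 16 hours after dosing. Loss of specific signal versus DMSO baseline was scored. Primary screen ran in duplicate at 25 uM; actives were followed up in concentration series.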

Experiment [7] deals with rat Androgen Receptor (AR), Ar (gene 24208) (UniProt P15207). The experiment can be described thus: NVS_NR_rAR: NovaScreen (NVS) Nuclear Receptor Binding Assay for rat Androgen Receptor (AR) (AID 2283366). In a few lines: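 Cell-free radioligand binding on extracts of prostate from testosterone-pretreated rats, read by filter-based scintillation counting 18 h after dosing. Loss of bound signal fitted positively versus DMSO; primary screen in duplicate at 25 uM, actives followed up in concentration series.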
rat Androgen Receptor (AR), Ar (gene 24208), sequence (P15207 whole entry, looked up): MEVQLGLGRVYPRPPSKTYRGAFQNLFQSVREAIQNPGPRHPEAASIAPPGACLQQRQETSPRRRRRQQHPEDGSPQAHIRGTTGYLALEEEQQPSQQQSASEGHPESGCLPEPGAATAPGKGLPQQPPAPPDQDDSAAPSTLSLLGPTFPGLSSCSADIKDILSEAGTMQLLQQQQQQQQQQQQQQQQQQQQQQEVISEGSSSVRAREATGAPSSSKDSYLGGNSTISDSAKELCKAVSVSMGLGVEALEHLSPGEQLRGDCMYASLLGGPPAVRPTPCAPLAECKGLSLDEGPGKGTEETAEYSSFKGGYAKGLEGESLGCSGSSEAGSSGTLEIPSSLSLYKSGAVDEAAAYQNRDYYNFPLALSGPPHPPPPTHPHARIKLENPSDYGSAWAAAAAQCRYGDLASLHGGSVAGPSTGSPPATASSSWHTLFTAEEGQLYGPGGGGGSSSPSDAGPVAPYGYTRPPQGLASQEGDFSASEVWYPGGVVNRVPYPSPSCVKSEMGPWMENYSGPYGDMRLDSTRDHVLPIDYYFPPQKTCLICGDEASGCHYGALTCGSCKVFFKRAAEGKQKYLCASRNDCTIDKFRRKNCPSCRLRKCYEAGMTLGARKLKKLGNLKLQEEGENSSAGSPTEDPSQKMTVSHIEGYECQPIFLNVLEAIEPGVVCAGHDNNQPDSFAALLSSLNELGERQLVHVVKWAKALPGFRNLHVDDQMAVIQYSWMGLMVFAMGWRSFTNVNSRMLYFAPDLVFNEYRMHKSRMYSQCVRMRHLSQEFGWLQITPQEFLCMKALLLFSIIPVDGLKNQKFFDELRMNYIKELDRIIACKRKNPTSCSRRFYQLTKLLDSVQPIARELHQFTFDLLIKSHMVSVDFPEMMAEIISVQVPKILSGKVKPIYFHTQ

The target of experiment [8] is Bile acid receptor (Homo sapiens) (UniProt Q96RI1). The experiment can be described thus: OT_FXR_FXRSRC1_1440: Odyssey Thera (OT) 24-hour HEK293T Protein-Complementation Assay for Farnesoid X receptor/SRC-1 Co-activator (AID 2283384). A digest of the protocol: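 Compounds are applied to human kidney HEK293T cells expressing bait and prey fused to reporter protein fragments; after 24 h, reconstituted reporter fluorescence is measured. Activity is fitted as signal gain over DMSO.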
Bile acid receptor (Homo sapiens), sequence (Q96RI1 whole entry, looked up, the tested form may be a part): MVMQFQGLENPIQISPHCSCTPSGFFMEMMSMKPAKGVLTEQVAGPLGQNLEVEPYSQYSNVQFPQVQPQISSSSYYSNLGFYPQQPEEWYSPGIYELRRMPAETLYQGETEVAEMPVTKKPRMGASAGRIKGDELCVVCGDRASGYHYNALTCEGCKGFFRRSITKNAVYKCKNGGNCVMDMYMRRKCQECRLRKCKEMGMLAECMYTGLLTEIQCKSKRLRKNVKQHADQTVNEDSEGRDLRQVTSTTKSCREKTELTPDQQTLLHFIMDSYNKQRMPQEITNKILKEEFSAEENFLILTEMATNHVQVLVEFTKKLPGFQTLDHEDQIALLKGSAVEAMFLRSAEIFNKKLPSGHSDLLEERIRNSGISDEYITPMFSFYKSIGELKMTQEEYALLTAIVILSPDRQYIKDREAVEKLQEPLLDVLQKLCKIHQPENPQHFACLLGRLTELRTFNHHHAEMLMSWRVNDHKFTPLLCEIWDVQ

Experiment [9] shares this target. The experiment can be described thus: OT_FXR_FXRSRC1_0480: Odyssey Thera (OT) 8-hour HEK293T Protein-Complementation Assay for Farnesoid X receptor/SRC-1 Co-activator (AID 2283383). A digest of the protocol: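 Human kidney HEK293T cells carried FXR/SRC-1 fragment-complementation constructs. Compounds were added and incubated 8 h. Reporter reassembly upon receptor–co-activator interaction was then quantified by fluorescence, with curves fitted in the positive direction relative to DMSO.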

Experiment [10] concerns the target Peroxisome proliferator-activated receptor gamma (Homo sapiens) (UniProt P37231). The experiment can be described thus: NVS_NR_hPPARg: NovaScreen (NVS) Nuclear Receptor Binding Assay for human Peroxisome Proliferator-activated Receptor gamma (PPARg) (AID 2283370). A digest of the protocol: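 Fluorescence polarization readout of ligand binding to extracted human PPARg, measured at 2 h. Duplicate single-point screen at 25 uM, then concentration-series retesting; activity defined as signal loss versus DMSO.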

For experiment [11], the target named is Retinoic acid receptor RXR-alpha (Homo sapiens) (UniProt P19793). The experiment can be described thus: OT_NURR1_NURR1RXRa_1440: Odyssey Thera (OT) 24-hour HEK293T Protein Complementation Assay for Nurr1/retinoid X receptor (RXR) (AID 2283386). In a few lines: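 Interaction of Nurr1 with RXRα brings fused reporter fragments together in human HEK293T cells, restoring a functional reporter. Fluorescence intensity is measured 24 h after chemical treatment, and values are analysed in the positive direction against DMSO.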
Retinoic acid receptor RXR-alpha (Homo sapiens), sequence (P19793 whole entry, looked up, the tested form may be a part): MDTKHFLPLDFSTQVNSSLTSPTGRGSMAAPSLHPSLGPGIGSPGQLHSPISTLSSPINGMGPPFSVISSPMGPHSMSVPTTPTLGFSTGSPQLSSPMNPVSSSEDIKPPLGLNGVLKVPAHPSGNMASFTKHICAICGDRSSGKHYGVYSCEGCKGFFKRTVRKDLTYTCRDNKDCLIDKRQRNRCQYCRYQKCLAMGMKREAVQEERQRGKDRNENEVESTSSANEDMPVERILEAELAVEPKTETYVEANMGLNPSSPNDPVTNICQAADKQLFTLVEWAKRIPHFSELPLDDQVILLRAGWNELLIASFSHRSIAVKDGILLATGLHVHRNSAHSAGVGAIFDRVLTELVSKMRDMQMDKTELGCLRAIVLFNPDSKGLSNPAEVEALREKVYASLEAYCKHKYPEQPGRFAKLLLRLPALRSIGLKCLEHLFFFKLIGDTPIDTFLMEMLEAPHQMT

The target in experiment [12] is Agonist Androgen Response Element (ARE), AR (gene 367) (UniProt P10275). Put plainly: OT_AR_ARELUC_AG_1440: Odyssey Thera (OT) 24-hour CHO-K1 Luciferase Assay for Agonist Androgen Response Element (ARE) (AID 2283379). A digest of the protocol:
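Seed CHO-K1 cells; dose compounds for 24 h; add D-luciferin plus ATP in PBS; read luminescence. Signal increase relative to vehicle defines agonist activity, with at least 3 replicate wells per sample.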

The target in experiment [13] is Estrogen receptor (Homo sapiens) (UniProt P03372). Put plainly: OT_ERa_GFPERaERE_0480: Odyssey Thera (OT) 8-hour HeLa Transcription Induction Assay for Estrogen Receptor (AID 2283381; active = hit-call score of the fitted dose curve at least 0.9, where 1 is the maximum; inactive = score below 0.9). In a few lines:
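Fluorescent reporter signal, imaged by microscopy and scored with image-analysis algorithms, was taken 8 h after chemical dosing of HeLa cells; activity was fitted upward relative to DMSO.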

For experiment [14] the target is unchanged. Put plainly: OT_ERa_GFPERaERE_0120: Odyssey Thera (OT) 2-hour HeLa Transcription Induction Assay for Estrogen Receptor (AID 2283382). A digest of the protocol: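 HeLa, 384-well, 2 h chemical exposure; GFP reporter induction (ERE), fluorescence microscopy; high content image analysis; positive fitting direction vs DMSO.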

Nuclear receptor subfamily 1 group I member 2 (Homo sapiens), sequence (O75469 whole entry, looked up): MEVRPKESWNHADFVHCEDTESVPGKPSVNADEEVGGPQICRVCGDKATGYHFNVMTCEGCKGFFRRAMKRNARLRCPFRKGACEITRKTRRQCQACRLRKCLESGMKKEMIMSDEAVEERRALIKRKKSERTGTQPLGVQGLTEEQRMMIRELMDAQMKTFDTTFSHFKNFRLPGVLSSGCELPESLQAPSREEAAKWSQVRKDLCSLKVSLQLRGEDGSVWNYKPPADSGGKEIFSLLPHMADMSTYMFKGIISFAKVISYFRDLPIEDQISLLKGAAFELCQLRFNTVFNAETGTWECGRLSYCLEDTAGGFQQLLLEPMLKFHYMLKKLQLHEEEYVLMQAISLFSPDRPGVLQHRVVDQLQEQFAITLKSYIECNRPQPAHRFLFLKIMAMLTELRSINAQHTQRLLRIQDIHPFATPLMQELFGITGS
Estrogen receptor (Homo sapiens), sequence (P03372 whole entry, looked up): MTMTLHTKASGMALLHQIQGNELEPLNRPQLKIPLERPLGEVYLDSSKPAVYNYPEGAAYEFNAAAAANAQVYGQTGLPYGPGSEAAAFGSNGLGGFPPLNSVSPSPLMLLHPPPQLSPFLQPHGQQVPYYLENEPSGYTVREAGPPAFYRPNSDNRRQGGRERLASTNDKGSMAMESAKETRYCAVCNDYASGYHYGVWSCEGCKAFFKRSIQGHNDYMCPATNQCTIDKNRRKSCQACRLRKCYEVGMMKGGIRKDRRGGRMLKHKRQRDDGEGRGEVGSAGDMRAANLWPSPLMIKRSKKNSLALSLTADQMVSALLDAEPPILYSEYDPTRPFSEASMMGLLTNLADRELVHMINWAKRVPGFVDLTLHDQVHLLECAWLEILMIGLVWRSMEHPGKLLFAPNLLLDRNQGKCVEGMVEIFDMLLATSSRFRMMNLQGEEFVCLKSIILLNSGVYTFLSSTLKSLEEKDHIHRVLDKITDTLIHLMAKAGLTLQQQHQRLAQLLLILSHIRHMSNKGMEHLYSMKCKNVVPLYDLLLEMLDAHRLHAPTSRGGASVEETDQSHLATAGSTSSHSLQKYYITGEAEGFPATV
Glucocorticoid receptor (Homo sapiens), sequence (P04150 whole entry, looked up): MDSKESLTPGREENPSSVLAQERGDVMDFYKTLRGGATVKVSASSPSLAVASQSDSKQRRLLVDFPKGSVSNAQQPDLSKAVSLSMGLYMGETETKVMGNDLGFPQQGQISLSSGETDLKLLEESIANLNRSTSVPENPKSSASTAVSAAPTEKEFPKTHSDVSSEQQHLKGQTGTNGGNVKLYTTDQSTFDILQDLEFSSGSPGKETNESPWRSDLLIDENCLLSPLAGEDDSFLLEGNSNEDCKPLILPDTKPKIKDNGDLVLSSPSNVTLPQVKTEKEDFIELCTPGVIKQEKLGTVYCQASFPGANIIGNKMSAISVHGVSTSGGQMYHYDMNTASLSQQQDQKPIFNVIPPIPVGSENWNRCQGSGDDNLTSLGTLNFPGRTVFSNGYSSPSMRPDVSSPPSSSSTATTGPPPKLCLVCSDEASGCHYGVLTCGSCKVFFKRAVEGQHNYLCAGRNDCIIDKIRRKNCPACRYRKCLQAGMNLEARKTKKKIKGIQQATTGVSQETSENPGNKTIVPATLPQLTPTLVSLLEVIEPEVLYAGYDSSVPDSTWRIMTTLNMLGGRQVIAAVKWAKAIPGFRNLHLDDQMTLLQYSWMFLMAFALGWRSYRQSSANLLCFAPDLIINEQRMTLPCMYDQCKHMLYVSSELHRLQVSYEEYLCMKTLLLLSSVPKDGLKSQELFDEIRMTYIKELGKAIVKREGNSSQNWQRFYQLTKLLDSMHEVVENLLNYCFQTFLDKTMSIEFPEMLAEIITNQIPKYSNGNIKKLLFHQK
Estrogen receptor beta (Homo sapiens), sequence (Q92731 whole entry, looked up, the tested form may be a part): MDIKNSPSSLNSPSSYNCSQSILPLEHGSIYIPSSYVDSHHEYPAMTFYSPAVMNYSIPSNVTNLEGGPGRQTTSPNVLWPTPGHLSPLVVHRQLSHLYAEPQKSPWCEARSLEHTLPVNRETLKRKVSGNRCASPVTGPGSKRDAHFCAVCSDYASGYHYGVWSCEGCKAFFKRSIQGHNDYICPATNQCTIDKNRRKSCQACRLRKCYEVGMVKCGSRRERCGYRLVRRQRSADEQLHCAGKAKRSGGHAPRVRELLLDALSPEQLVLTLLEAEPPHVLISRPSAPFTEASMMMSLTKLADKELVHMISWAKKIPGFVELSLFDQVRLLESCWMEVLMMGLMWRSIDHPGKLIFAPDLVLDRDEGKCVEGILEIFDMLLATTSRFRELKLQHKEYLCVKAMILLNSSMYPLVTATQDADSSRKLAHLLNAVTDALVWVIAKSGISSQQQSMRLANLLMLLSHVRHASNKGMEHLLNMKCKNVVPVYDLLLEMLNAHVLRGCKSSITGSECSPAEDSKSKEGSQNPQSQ

As to `O=P(O)(O)O`, the outcome in experiment [1], in experiment [2], in experiment [3], in experiment [4] and in experiment [5] was inactive.
Regarding `Oc1c(Cl)cc(Cl)c(Cl)c1Cc1c(O)c(Cl)cc(Cl)c1Cl`, the half-maximal activity concentration (AC50) in experiment [6] was 4.34 µM (active); in experiment [7] it was 2.06 µM (active).
As for `[O-]n1ccccc1=S.[O-]n1ccccc1=S.[Zn+2]`, the concentration at half-maximal activity (AC50) in experiment [6] is 0.776 µM (active). Further, the compound was called inactive in experiment [2], in experiment [4] and in experiment [5].
Regarding `CCCCC(CC)COC(C)=O` (stereo not given), the outcome in [1], in experiment [2], in [3], in experiment [4] and in [5] was inactive.
As for `OCCc1ccccc1`, the call in experiment [1], in experiment [8], in experiment [4] and in [5] was inactive.
As to `CCCCCCCCN1CCCC1=O`, the result in experiment [1], in [2], in experiment [8], in experiment [3], in experiment [4] and in [5] was inactive. Moreover, the AC50 in experiment [9] is 50 µM (active).
As to `CCCCCCCCCCCCN1CCCCCC1=O`, the outcome in experiment [1], in [2] and in experiment [5] was inactive. In addition, the results for the AC50 in experiment [9] and in experiment [3] were 11.3 µM (active) and 44.3 µM (active), respectively.
`Nc1ccc2cc(S(=O)(=O)O)cc(O)c2c1N=Nc1ccccc1C(F)(F)F`: the results for the concentration at half-maximal activity (AC50) in experiment [6] and in experiment [10] were 5.65 µM (active) and 2.32 µM (active), respectively. For the same compound, the compound was classed as inactive in experiment [2], in [4] and in [5].
As for `CCC(C)c1cc([N+](=O)[O-])cc([N+](=O)[O-])c1OC(=O)OC(C)C` (stereo not given), the AC50 in [6] was 5.81 µM (active).
As for `CCCCCCCCCCCCCCN(CCO)CCO`, the half-maximal activity concentration (AC50) in [6] was 8.13 µM (active). Besides, the call in experiment [1], in [4] and in [5] was inactive.
Turning to `CCCCCCCC(=O)OCC(O)CO` (stereo not given), the compound was called inactive in [1], in experiment [2], in experiment [3], in experiment [4] and in [5].
On to `C=C1CC[C@H](O)C/C1=C/C=C1\CCC[C@]2(C)[C@@H]([C@H](C)/C=C/[C@H](C)C(C)C)CC[C@@H]12`, for which the figures for the AC50 in experiment [6], in experiment [1] and in experiment [9] were 25 µM (active), 12 µM (active) and 36.8 µM (active), respectively. The compound was called inactive in [10], in experiment [2], in experiment [3], in experiment [11], in [4] and in [5].
On to `CC(C)c1ccccc1O`, for which the result in experiment [1], in experiment [2], in [9] and in experiment [3] was inactive.
For `CCCCCCCCC=CCCCCCCCC1=NCCN1CCO`, the AC50 in [6] is 5.02 µM (active); in experiment [7], 7.33 µM (active). Further, the outcome in experiment [12], in experiment [4] and in experiment [5] was inactive.
For the compound `CCOc1ccc(NC(=O)CC(C)=O)cc1`, the AC50 in experiment [6] is 1.99 µM (active).
Consider `CCOc1ccc(N=Nc2ccc(C=Cc3ccc(N=Nc4ccc(OCC)cc4)cc3S(=O)(=O)O)c(S(=O)(=O)O)c2)cc1`, for which the values for the AC50 in experiment [6] and in [1] were 3.4 µM (active) and 0.695 µM (active), respectively. For the same compound, the outcome in experiment [10], in [3], in [11], in experiment [4] and in experiment [5] was inactive.
For `CCCCCCCCc1ccc(S(=O)(=O)O)cc1`, the AC50 in experiment [6] was 17 µM (active); in [10], 4.22 µM (active). Further, the outcome in [10], in [2], in experiment [9], in [8], in experiment [4] and in experiment [5] was inactive.
Consider `O=C(O)c1ccc(O)cc1`, for which the call in [1], in experiment [8], in [11], in experiment [4] and in experiment [5] was inactive.
Take `Cc1ccc(S(=O)(=O)Oc2ccc(N=Nc3ccc(-c4ccc(N=Nc5c(O)ccc6cc(S(=O)(=O)O)cc(S(=O)(=O)O)c56)c(C)c4)cc3C)cc2)cc1`: the AC50 in experiment [6] is 0.548 µM (active); in [1], 0.701 µM (active); in experiment [7] it was 0.463 µM (active); in [3] it was 35 µM (active). Besides, the outcome in experiment [10], in [2], in experiment [8], in [4] and in experiment [5] was inactive.
Regarding `O=C1NC2NC(=O)NC2N1` (stereo not given), the call in experiment [1], in experiment [9], in [8], in [3], in experiment [4] and in experiment [5] was inactive. Further, the AC50 in experiment [2] is 7.06 µM (active).
In the case of `OC[C@H]1O[C@@H]2O[C@H]3[C@H](O)[C@@H](O)[C@@H](O[C@H]4[C@H](O)[C@@H](O)[C@@H](O[C@H]5[C@H](O)[C@@H](O)[C@@H](O[C@H]6[C@H](O)[C@@H](O)[C@@H](O[C@H]7[C@H](O)[C@@H](O)[C@@H](O[C@H]8[C@H](O)[C@@H](O)[C@@H](O[C@H]9[C@H](O)[C@@H](O)[C@@H](O[C@H]1[C@H](O)[C@H]2O)O[C@@H]9CO)O[C@@H]8CO)O[C@@H]7CO)O[C@@H]6CO)O[C@@H]5CO)O[C@@H]4CO)O[C@@H]3CO`, the half-maximal activity concentration (AC50) in experiment [1] is 4.18 µM (active). In addition, the call in experiment [2], in experiment [3], in experiment [4] and in [5] was inactive.
As for `O=C(Nc1ccc2c(O)c(N=Nc3ccc(N=Nc4ccc(S(=O)(=O)O)cc4)cc3)c(S(=O)(=O)O)cc2c1)c1ccccc1`, in experiment [1], the AC50 was 1.19 µM (active). The compound was classed as inactive in [10], in [2], in [13], in experiment [14], in experiment [3] and in experiment [11]. Besides, the compound was called inactive in experiment [4] and in experiment [5].
Regarding `COc1ccc(N=Nc2cc(C)c(N=Nc3ccc(S(=O)(=O)O)cc3)cc2OC)cc1`, the AC50 in [6] was 1.91 µM (active); in experiment [1], 8.57 µM (active). Further, the call in experiment [10], in experiment [2], in experiment [4] and in experiment [5] was inactive.
`CC(C)CCCCCCc1ccc(OCCOCCO)cc1`: the outcome in experiment [1], in experiment [13], in [14], in experiment [11], in experiment [4] and in experiment [5] was inactive. Further, the AC50 in [12] is 3.19 µM (active); in experiment [2], 25 µM (active).
For `CCC(=O)O[C@@H]1C[C@H]2CC[C@]1(C)C2(C)C`, the compound was classed as inactive in experiment [6], in [10], in experiment [2], in [4] and in experiment [5].

A word on the AC50: it is the concentration giving half of the maximal activity seen.
